We go through eight compounds from PubChem BioAssay (NCI).

This is part of a sample that, as a whole, favours compounds with a hit. Of some 83,000 tested, about 20% had one in any assay.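 Interpretation: 100, growth as untreated; towards 0, rising growth inhibition; 0, no net growth; 0 to -100, cell death. Compounds scoring below 10 were considered active.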 Values without a mark were called inactive. The source made the active and inactive calls.

Some test systems named below: MOLT-4 leukemia; RPMI-8226 leukemia; OVCAR-8 ovarian; OVCAR-5 ovarian; OVCAR-4 ovarian; SK-OV-3 ovarian; IGROV1 ovarian; OVCAR-3 ovarian; NCI/ADR-RES ovarian; T-47D breast; BT-549 breast; MDA-MB-435 melanoma; SW-620 colon; MCF7 breast; HCT-116 colon; HCC-2998 colon; HS 578T breast; KM12 colon.
Holding throughout (test): NCI-60 one-dose screen, 48 h (100 = growth as untreated, 0 = no growth, -100 = all killed)
Common to all, as to settings: 10 µM unless noted

As for `COc1cc2c(c(OC)c1OC)-c1ccc([O-])c(=O)cc1[C@@H](NC(C)=O)CC2.COc1cc2c(c(OC)c1OC)-c1ccc([O-])c(=O)cc1[C@@H](NC(C)=O)CC2.[Cu+2]`, the growth was 10.5% with MOLT-4 leukemia; 15.3% with RPMI-8226 leukemia; 23.2% in the assay on OVCAR-8 ovarian; 54.3% in the assay with OVCAR-5 ovarian; 48.6% in the assay with OVCAR-4 ovarian; 17.2% with SK-OV-3 ovarian. The growth was -0.159% (active) in the assay with IGROV1 ovarian; -26.7% (active) in the assay on OVCAR-3 ovarian; 40.4% with NCI/ADR-RES ovarian; 41.1% with T-47D breast; 12.8% in the assay with BT-549 breast; -18.8% (active) in the assay with MDA-MB-435 melanoma. The growth was 19.3% in the assay with SW-620 colon, 11% in the assay on MCF7 breast, 8.67% (active) in the assay on HCT-116 colon and -14.9% (active) in the assay on HCC-2998 colon.
With `CC1(C)N=C(N)N=C(N)N1c1ccc(CCCCc2ccc(Cl)c(S(=O)(=O)F)c2)c(Cl)c1`, the growth with MOLT-4 leukemia is -33.1% (active); in the assay on RPMI-8226 leukemia, -24.2% (active); in the assay with OVCAR-8 ovarian, 5.53% (active); in the assay on OVCAR-5 ovarian it was 44.9%; with OVCAR-4 ovarian, 35.8%; with SK-OV-3 ovarian, 57.4%. Also, the growth was 29.5% in the assay on OVCAR-3 ovarian; 75.3% in the assay on HS 578T breast; 55.6% in the assay with NCI/ADR-RES ovarian; 42.3% in the assay on T-47D breast; 24.7% with BT-549 breast; 24.6% with MDA-MB-435 melanoma. The growth is 24.4% with SW-620 colon; 19.1% in the assay with MCF7 breast; 19.6% with HCT-116 colon; 23.7% with HCC-2998 colon; 15.2% in the assay on KM12 colon.
Consider `C/C1=C/C(=O)O[C@@H]2C[C@@H](CC[C@H](C)/C=C\C=C\CC1)O[C@@](O)([C@@H]1CSC(=O)N1CO)C2`, for which the growth in the assay with MOLT-4 leukemia is 33.4%; in the assay on RPMI-8226 leukemia it was 50.7%; in the assay with OVCAR-8 ovarian, 42.8%; with OVCAR-5 ovarian, -3.16% (active); in the assay with OVCAR-4 ovarian, 20.4%; in the assay with SK-OV-3 ovarian, -14.1% (active). The growth was -7.34% (active) with OVCAR-3 ovarian; -48.7% (active) in the assay on HS 578T breast; 47.6% with NCI/ADR-RES ovarian; 56.8% in the assay with T-47D breast; -13.3% (active) in the assay on BT-549 breast; 32% with MDA-MB-435 melanoma. Besides, the growth in the assay with SW-620 colon was 53.2%; with MCF7 breast it was 56.8%; with HCT-116 colon it was 27.2%; with HCC-2998 colon, 34.7%; in the assay on KM12 colon it was 62%.
Regarding `COC1=CC(=O)O[C@@H](/C=C/c2ccc3c(c2)OCO3)C1`, the growth in the assay with MOLT-4 leukemia was 91%; in the assay with RPMI-8226 leukemia it was 49.9%; in the assay with OVCAR-8 ovarian, 99.3%; in the assay on OVCAR-5 ovarian, 95.7%; with OVCAR-4 ovarian, 112%; in the assay on SK-OV-3 ovarian, 110%. Besides, the growth with IGROV1 ovarian is 99.2%; in the assay on HS 578T breast it was 95.1%; in the assay on NCI/ADR-RES ovarian it was 95.7%; in the assay on T-47D breast it was 93.2%; with BT-549 breast, 95%; in the assay on MDA-MB-435 melanoma, 100%. Moreover, the growth was 104% in the assay with SW-620 colon; 99.7% in the assay on MCF7 breast; 105% with HCT-116 colon; 111% in the assay with HCC-2998 colon; 103% with KM12 colon.
On to `CC1(C)N=C(N)N=C(N)N1c1ccc(OCCCNC(=O)Nc2ccc(S(=O)(=O)F)cc2)c(Cl)c1`, for which the growth is 33.4% in the assay with MOLT-4 leukemia; 24.6% in the assay with RPMI-8226 leukemia; 31.5% in the assay with OVCAR-8 ovarian; 48% in the assay with OVCAR-5 ovarian; 58.5% in the assay on SK-OV-3 ovarian; 17.9% in the assay with IGROV1 ovarian. The growth with OVCAR-3 ovarian is 27.4%; in the assay with HS 578T breast, 83.6%; with NCI/ADR-RES ovarian it was 115%; in the assay with T-47D breast it was 52.4%; in the assay with BT-549 breast it was 60.9%; in the assay with MDA-MB-435 melanoma, 31.5%. Moreover, the growth was 20.6% in the assay with SW-620 colon, 18.4% with MCF7 breast, 14.8% with HCT-116 colon and 15.3% in the assay on HCC-2998 colon.
`COc1cccc2c1c(C(=O)C(=O)Nc1cc(C)no1)cn2Cc1ccc(F)cc1`: the growth with MOLT-4 leukemia was 32.5%; with RPMI-8226 leukemia, 20.7%; with OVCAR-8 ovarian, 81.7%; in the assay with OVCAR-5 ovarian, 76.1%; with SK-OV-3 ovarian, 102%; with IGROV1 ovarian it was 37%. Moreover, the growth in the assay on OVCAR-3 ovarian was 3.35% (active); in the assay on HS 578T breast, 53.3%; with NCI/ADR-RES ovarian, -0.189% (active); with T-47D breast it was 68%; in the assay with BT-549 breast, 25.5%; in the assay on MDA-MB-435 melanoma it was -34.4% (active). Further, the growth in the assay with SW-620 colon was 15.5%; with MCF7 breast, 26.9%; with HCT-116 colon, 34.4%; in the assay with HCC-2998 colon it was 58.4%; in the assay with KM12 colon, 16.4%.
On to `CC1(C)N=C(N)N=C(N)N1c1cccc(CCCCc2ccc(Cl)c(S(=O)(=O)F)c2)c1`, for which the growth was 38.3% in the assay with MOLT-4 leukemia; 45.7% in the assay with RPMI-8226 leukemia; 19.4% with OVCAR-8 ovarian; 49.6% with OVCAR-5 ovarian; 50.5% with OVCAR-4 ovarian; 72.8% in the assay with SK-OV-3 ovarian. In addition, the growth in the assay with OVCAR-3 ovarian is 47.1%; with HS 578T breast, 83.9%; with NCI/ADR-RES ovarian, 104%; in the assay with T-47D breast, 86.6%; in the assay on BT-549 breast, 51.8%; with MDA-MB-435 melanoma it was 35.8%. In addition, the growth in the assay with SW-620 colon is 30.9%; in the assay on MCF7 breast it was 28.8%; with HCT-116 colon it was 17.7%; in the assay on HCC-2998 colon, 35.1%; in the assay with KM12 colon, 22.3%.
`CCCCCN(CCCCC)CC(O)c1cc(Cl)ccc1OC` (centres undefined): the growth in the assay with MOLT-4 leukemia was 34.9%; in the assay with RPMI-8226 leukemia it was 0.775% (active); with OVCAR-8 ovarian it was 63.1%; in the assay with OVCAR-5 ovarian, 53.7%; in the assay with OVCAR-4 ovarian, 42.9%; in the assay on SK-OV-3 ovarian, 53.6%. In addition, the growth in the assay with IGROV1 ovarian is 2.26% (active); in the assay on OVCAR-3 ovarian, 28.6%; with HS 578T breast, 50.1%; with NCI/ADR-RES ovarian, 32.4%; in the assay on T-47D breast, 35%; with BT-549 breast, 79.8%. Also, the growth is 42.8% in the assay on MDA-MB-435 melanoma; 25% with SW-620 colon; 15.8% in the assay on MCF7 breast; 17.2% in the assay on HCC-2998 colon; 29.8% with KM12 colon.
